Measurements published in PubChem BioAssay (NCATS).
Results filed as inconclusive are left out. Calls of active or inactive are those of the source. Unless noted, calls follow the shape of the dose curve; as a rule, active = well fitted curve in the direction sought with a large enough effect; inconclusive = small, poorly fitted or top-dose-only effect, or another doubt; inactive = no such curve, though single readings can be large; an effect the other way counts as inactive or inconclusive.

Experiments:
[1] = AP1 Signaling Pathway (AID 357; active = well fitted curve in either direction with a large enough effect, not every such curve was filed as active; also: % is scaled to controls: 0 for no effect and ±100 for the full control effect)
How it was run: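 Titration-series screen for positive or negative modulators of EC50 EGF-induced signaling in ME-180 cells carrying an AP-1-driven beta-lactamase reporter. After 5 hours at 37 degrees Celsius, CCF4 460nm/530nm emission ratio gave %Activity; AC50 values derived.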

[2] = NFAT Signaling Pathway (AID 444; active = well fitted curve in either direction with a large enough effect, not every such curve was filed as active;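 also: carbachol stimulus at about its EC50 of 1 µM final; % is scaled to controls: 0 for no effect and ±100 for the full control effect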); conditions: Jurkat NFAT-bla M1, carbachol, beta-lactamase ratio, 5 h; at 38 µM (top of the series)
How it was run: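 Jurkat cells carrying an NFAT-driven β-lactamase reporter and co-transfected muscarinic M1 receptor were treated with compound plus carbachol (1 uM final, an EC50 level) for 5 h at 37 °C. CCF4 loading followed for 1 h at RT; 460/530 nm ratio gave %activity.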

[3] = Stat Signaling Pathway (AID 446; active = well fitted curve in either direction with a large enough effect, not every such curve was filed as active;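 also: ME-180 cervical cancer cells given 40 pM IL-6 alongside compound; SIE-controlled beta-lactamase reporter measured as 460/530 nm FRET emission ratio; % is scaled to controls: 0 for no effect and ±100 for the full control effect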)
How it was run: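 ME-180 cells carrying a SIE-driven beta-lactamase reporter are stimulated with 40 pM IL-6 for 5 h at 37C in the presence of compound. The 460/530 nm FRET substrate ratio is read after 2.5 h at RT. Data are normalised to 300 pM IL-6 and to 125 nM JAK inhibitor controls.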

[4] = biological target: Glucocorticoid receptor (Homo sapiens) (UniProt P04150); experiment: GR-GFP Redistribution (AID 450;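 active = compounds whose dose series gives a full or clear partial fitted curve of increased nuclear translocation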; also: potency is read from the fitted curve at half-maximal effect); conditions: U2OS GR-GFP nuclear translocation, laser cytometry, 2 h
[5] = biological target: Glucocorticoid receptor (Homo sapiens) (UniProt P04150); experiment: GR-EFC Redistribution (AID 451; calls by dose curve; also: potency is read from the fitted curve at half-maximal effect); conditions: CHO-K1 GR-EFC translocation, beta-gal luminescence, 2 h
How it was run: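 CHO-K1 cells stably expressing nuclear-localized β-gal enzyme acceptor and GR fused C-terminally to the enzyme donor fragment; ligand-driven nuclear translocation restores β-gal by complementation. Compounds titrated up to 46 uM final, 2 h at 37 °C; luminescence read.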

[6] = biological target: 3',5'-cyclic-AMP phosphodiesterase 4B (Homo sapiens) (UniProt Q07343); experiment: qHTS Assay for Inhibitors of PDE-IV (AID 607; active = well fitted activation curve with a large enough effect in the main read-out, with a control signal flat, not every such curve was filed as active; also: potency is read from the fitted curve at half-maximal effect)
How it was run: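 HEK293 ACTOne cells with CNG channel (1000/well), endogenous PDE4; membrane potential dye, compounds up to 22.9 uM final. Fluorescence Ex 535/Em 590; RO 20-1724 (100 uM final) as reference.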

[7] = biological target: Guanine nucleotide-binding protein G(i) subunit alpha-1 (Homo sapiens) (UniProt P63096); experiment: qHTS Assay for Inhibitors of RGS12 GoLoco Motif Activity (Green Fluorophore) (AID 879);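 also: 0% = labeled peptide with Gαi1 and full inhibition = labeled peptide alone without protein; negative values mean loss of peptide binding seen as reduced polarization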
How it was run: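 Fluorescence polarization assay: 50 nM Gαi1 with 10 nM FITC-labeled RGS12 GoLoco peptide in 10 mM Tris pH 7.5, 150 mM NaCl, 0.1 mM GDP, 0.05% NP40, 10 min at room temperature with compound.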

[8] = biological target: Pyruvate kinase PKM (Homo sapiens) (UniProt P14618); experiment: qHTS Assay for Activators of Human Muscle Pyruvate Kinase (AID 954; active = well fitted curve in the direction sought with a large enough effect, not every such curve was filed as active;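 also: 0% = uninhibited enzyme and -100% = no enzyme or full thiadiazolimine inhibition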)
How it was run: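 Purified human PKM2 (0.1 nM) with 0.5 mM PEP (Km) and 0.1 mM ADP in 50 mM imidazole pH 7.2, KCl, MgCl2, 1 h at room temperature; ATP formed read by coupled luciferase luminescence. Normalized to no-enzyme/110 uM thiadiazolimine inhibition; 0.3 nM enzyme column for activation.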

[9] = biological target: Alpha-galactosidase (Coffea arabica) (UniProt Q42656); experiment: Counterscreen for Glucocerebrosidase Inhibitors: qHTS Assay for Coffee Bean alpha-Galactosidase at pH 4.5 (AID 957);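 also: plate controls were enzyme alone for no effect and no enzyme for full effect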
How it was run: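 Green coffee bean enzyme (2 nM final) was incubated with compounds (0.7 nM to 77 uM) and 4-methylumbelliferyl alpha-D-galactopyranoside (80 uM final) in 50 mM citric acid, 0.005% Tween-20, pH 4.5, 20 min at room temperature; AC50 from Hill fits.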

[10] = biological target: Alpha-galactosidase A (Homo sapiens) (UniProt P06280); experiment: Counterscreen for Glucocerebrosidase Inhibitors: qHTS Assay for Human alpha-Galactosidase at pH 4.5 (AID 992); also: 0% is about no effect
How it was run: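 Human enzyme (2 nM) with 80 uM 4-methylumbelliferyl alpha-D-galactopyranoside in 50 mM citric acid, 0.005% Tween-20, pH 4.5, 20 min at room temperature. Compounds 0.7 nM–77 uM; fluorescence Ex 365/Em 440 after pH 10 stop; AC50 from Hill fits.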

[11] = biological target: alpha-glucosidase (Oryza sativa, rice) (UniProt Q653V4); experiment: Counterscreen for Glucocerebrosidase Inhibitors: qHTS Assay for Rice alpha-Glucosidase at pH 5.0 (AID 997);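 also: 0% = full activity with enzyme and -100% = basal without enzyme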
How it was run: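 Rice alpha-glucosidase (4 nM final) with 400 uM 4-methylumbelliferyl-alpha-D-glucopyranoside in citrate buffer pH 5.0, 20 min at room temperature, stopped at pH 10; fluorescence 365/440 nm, compounds 0.7 nM–77 uM, AC50 from Hill fits.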

[12] = biological target: Mitogen-activated protein kinase 10 (Mus musculus) (UniProt Q61831); experiment: JNK3 AlphaScreen Assay (AID 530; active = well fitted curve in either direction with a large enough effect, not every such curve was filed as active;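 also: kinase came from lysate of stimulated human HepG2 cells; signal reports phosphorylation of biotinylated GST-cJun 1-79 at Ser73 with 10 µM ATP; % is scaled to controls: 0 for no effect and ±100 for the full control effect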)
How it was run: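 JNK3 came from HepG2 lysates pre-activated with IL-1beta and TNF-alpha and phosphorylated biotinylated GST-cJun (1-79) at 10 uM ATP, pH 7.6, room temperature. Compounds were titrated. AlphaScreen signal used anti-phospho-cJun (Ser73) antibody.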

[13] = VSVG counterscreen qHTS to identify inhibitors of SARS-CoV-2 cell entry (AID 1645847; calls by dose curve; also: potency is read from the fitted curve at half-maximal effect; nearly all actives have a fitted effect of over 65% in size)
How it was run: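 Luminescence from a luciferase reporter, normalised to bald particle and VSV-G pseudotyped particle wells, is the read-out. Cells are HEK293 expressing human ACE2, exposed to compound 1 h before a 48 h particle infection at 37 °C.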

[14] = biological target: Ubiquitin carboxyl-terminal hydrolase 1 (Homo sapiens) (UniProt O94782); experiment: Inhibitors of USP1/UAF1: Pilot qHTS (AID 504865);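 also: rhodamine fluorescence freed from ubiquitin-rhodamine substrate followed over time; top concentration of the series differs between compounds; % is scaled to controls: 0 for no effect and ±100 for the full control effect; nearly all actives have a fitted effect of over 35% in size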
How it was run: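 In 50mM HEPES pH 7.8 containing 0.5mM EDTA, 1mM TCEP, 0.1 mg/ml BSA and 0.01% Tween-20, 1nM USP1/UAF1 is exposed to compound for 15 min, then Ub-Rho (150nM final) is added and fluorescence is read over time.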

[15] = biological target: Luciferin 4-monooxygenase (Photinus pyralis) (UniProt P08659); experiment: Biochemical firefly luciferase enzyme assay for NPC (AID 624030);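 also: purified P. pyralis luciferase at 10 nM with luciferin and ATP substrate; 0% = DMSO and -100% = full luciferase inhibition by PTC124 control; nearly all actives have a fitted effect of over 70% in size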
How it was run: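 Counter-screen for direct inhibition of the luciferase enzyme by approved-drug library compounds, run at 10 nM enzyme in 50 mM Tris acetate (final). Luminescence was read within 5 min of enzyme-buffer addition and normalized to PTC124 versus DMSO (0%).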

[16] = qHTS profiling for inhibitors of Plasmodium falciparum proliferation (AID 504749);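 also: 0% = DMSO vehicle and full inhibition = artemisinin control; nearly all actives have a fitted effect of over 60% in size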; conditions: P. falciparum in erythrocytes, SYBR Green DNA, 72 h, at 28.7 µM (top of the series)
How it was run: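 P. falciparum-infected erythrocytes (0.3% parasitemia, 2.5% hematocrit final) were exposed to compounds for 72 h at 37 C in 5% CO2, then lysed with SYBR Green buffer overnight at room temperature; parasite DNA fluorescence was normalized to artemisinin and DMSO controls.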

[17] = Primary qHTS for inhibitors of SARS-S pseudo-typed particle cell entry (AID 1479145; calls by dose curve; also: nearly all actives have a fitted effect of over 45% in size; also: potency is read from the fitted curve at half-maximal effect); conditions: outcome: dose series up to 57.1 µM unless noted
[18] = Primary qHTS for Huh7 cytotoxicity: counterscreen for inhibitors of MERS-S pseudotyped particle cell entry (AID 1479147; calls by dose curve; also: potency is read from the fitted curve at half-maximal effect); conditions: outcome: dose series up to 57.1 µM unless noted
[19] = Primary qHTS for inhibitors of MERS-S pseudo-typed particle cell entry (AID 1479149; calls by dose curve; also: nearly all actives have a fitted effect of over 60% in size; also: potency is read from the fitted curve at half-maximal effect); conditions: outcome: dose series up to 57.1 µM unless noted
[20] = Primary qHTS for Vero E6 cytotoxicity: counterscreen for inhibitors of SARS-S pseudo-typed particle cell entry (AID 1479150; calls by dose curve); conditions: outcome: dose series up to 57.1 µM unless noted

3',5'-cyclic-AMP phosphodiesterase 4B (Homo sapiens), sequence (Q07343 whole entry, looked up): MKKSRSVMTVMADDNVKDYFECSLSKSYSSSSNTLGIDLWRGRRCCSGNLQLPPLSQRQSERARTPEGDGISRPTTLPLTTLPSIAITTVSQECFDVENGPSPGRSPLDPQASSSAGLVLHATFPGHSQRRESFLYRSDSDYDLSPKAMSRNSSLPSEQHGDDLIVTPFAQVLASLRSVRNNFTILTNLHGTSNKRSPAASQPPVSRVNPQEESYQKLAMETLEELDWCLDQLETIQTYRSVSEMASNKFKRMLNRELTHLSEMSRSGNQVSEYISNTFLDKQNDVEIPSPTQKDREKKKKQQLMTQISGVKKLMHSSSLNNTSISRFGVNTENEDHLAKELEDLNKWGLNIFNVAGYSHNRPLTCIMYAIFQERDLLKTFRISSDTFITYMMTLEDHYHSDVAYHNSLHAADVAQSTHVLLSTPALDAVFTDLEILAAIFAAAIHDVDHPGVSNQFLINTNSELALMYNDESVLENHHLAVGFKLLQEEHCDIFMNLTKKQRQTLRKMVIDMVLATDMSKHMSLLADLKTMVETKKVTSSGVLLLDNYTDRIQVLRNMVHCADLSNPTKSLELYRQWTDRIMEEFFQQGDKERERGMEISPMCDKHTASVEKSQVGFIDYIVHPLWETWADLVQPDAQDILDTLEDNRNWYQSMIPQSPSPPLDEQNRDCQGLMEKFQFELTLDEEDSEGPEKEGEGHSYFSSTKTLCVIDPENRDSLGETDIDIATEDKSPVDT
Pyruvate kinase PKM (Homo sapiens), sequence (P14618 whole entry, looked up): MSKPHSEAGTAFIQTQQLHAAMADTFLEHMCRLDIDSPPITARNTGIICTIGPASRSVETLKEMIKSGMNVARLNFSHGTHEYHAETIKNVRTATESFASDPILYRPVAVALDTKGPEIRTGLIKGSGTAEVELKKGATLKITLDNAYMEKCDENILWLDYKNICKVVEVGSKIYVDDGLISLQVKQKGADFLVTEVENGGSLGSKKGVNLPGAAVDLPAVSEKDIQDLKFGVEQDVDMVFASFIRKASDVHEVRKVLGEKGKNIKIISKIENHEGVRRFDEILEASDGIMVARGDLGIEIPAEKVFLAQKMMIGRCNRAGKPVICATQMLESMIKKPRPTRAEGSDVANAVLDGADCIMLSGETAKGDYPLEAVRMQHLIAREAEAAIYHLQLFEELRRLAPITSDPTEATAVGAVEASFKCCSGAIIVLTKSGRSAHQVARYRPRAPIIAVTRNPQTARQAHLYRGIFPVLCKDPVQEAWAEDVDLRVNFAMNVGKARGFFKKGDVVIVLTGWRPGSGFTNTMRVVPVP
Glucocorticoid receptor (Homo sapiens), sequence (P04150 whole entry, looked up, the tested form may be a part): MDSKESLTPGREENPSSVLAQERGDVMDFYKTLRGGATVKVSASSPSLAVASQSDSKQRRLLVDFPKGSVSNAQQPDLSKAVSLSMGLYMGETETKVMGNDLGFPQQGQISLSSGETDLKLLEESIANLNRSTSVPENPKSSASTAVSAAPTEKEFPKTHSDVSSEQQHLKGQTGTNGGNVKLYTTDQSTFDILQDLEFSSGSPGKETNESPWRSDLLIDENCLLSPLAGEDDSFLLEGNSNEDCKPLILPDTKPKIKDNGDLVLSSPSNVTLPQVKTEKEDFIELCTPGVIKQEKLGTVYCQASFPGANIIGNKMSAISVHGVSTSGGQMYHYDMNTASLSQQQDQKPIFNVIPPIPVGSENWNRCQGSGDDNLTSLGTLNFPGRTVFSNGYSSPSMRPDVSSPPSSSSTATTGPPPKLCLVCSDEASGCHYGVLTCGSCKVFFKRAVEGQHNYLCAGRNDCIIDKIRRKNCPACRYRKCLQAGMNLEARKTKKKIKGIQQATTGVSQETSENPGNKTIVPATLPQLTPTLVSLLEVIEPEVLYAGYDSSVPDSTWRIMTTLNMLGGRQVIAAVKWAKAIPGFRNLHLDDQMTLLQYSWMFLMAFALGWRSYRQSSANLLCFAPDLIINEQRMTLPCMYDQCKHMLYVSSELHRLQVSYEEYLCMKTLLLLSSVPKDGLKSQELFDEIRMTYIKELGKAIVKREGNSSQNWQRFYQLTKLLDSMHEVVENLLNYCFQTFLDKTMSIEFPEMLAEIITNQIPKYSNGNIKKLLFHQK
Luciferin 4-monooxygenase (Photinus pyralis), sequence (P08659 whole entry, looked up): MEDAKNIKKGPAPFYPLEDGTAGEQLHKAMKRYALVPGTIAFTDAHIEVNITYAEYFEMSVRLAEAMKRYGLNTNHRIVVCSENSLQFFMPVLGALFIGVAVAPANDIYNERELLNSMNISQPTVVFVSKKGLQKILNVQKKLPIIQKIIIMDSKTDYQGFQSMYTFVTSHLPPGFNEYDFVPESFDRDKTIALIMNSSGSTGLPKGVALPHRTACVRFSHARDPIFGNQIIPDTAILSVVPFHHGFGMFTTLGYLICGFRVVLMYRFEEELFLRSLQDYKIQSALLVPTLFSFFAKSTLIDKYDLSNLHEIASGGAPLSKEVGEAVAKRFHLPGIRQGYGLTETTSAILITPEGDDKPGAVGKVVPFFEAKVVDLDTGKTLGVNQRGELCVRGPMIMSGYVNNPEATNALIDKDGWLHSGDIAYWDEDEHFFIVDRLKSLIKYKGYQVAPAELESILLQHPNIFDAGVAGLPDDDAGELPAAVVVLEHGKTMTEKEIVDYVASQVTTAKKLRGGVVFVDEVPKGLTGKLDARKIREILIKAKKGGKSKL
Ubiquitin carboxyl-terminal hydrolase 1 (Homo sapiens), sequence (O94782 whole entry, looked up): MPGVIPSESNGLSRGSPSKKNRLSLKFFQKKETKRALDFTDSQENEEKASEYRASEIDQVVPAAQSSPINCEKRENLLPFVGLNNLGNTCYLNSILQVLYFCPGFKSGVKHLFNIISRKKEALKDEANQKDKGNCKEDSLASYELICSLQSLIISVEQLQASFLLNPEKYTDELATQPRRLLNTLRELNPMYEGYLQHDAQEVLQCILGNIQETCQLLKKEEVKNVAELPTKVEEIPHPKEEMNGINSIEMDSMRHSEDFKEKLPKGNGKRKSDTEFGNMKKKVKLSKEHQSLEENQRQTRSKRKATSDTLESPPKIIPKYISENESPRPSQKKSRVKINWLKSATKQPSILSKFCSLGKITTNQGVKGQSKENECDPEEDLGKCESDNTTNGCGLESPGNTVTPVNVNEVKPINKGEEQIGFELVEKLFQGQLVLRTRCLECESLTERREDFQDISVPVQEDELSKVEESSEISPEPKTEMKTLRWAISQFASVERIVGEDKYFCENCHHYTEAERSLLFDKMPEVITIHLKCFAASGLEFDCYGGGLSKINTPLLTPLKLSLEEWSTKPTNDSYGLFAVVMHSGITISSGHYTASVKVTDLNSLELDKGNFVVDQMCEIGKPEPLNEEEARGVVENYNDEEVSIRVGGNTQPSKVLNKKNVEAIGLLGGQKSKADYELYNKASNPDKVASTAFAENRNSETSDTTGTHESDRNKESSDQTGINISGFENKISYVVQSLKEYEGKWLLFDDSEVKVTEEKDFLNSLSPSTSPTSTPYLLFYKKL
Alpha-galactosidase A (Homo sapiens), sequence (P06280 whole entry, looked up): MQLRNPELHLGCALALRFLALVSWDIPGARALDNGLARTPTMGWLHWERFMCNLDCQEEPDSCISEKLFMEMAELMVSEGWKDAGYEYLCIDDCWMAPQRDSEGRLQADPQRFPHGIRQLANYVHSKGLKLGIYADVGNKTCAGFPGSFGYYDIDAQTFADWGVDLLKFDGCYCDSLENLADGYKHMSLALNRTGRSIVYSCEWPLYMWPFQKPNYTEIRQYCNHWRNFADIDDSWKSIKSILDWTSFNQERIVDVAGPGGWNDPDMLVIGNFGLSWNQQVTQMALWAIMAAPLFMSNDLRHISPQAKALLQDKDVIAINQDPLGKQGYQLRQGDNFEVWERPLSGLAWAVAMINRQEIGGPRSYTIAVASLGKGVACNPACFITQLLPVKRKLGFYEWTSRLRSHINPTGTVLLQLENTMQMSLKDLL
Guanine nucleotide-binding protein G(i) subunit alpha-1 (Homo sapiens), sequence (P63096 whole entry, looked up): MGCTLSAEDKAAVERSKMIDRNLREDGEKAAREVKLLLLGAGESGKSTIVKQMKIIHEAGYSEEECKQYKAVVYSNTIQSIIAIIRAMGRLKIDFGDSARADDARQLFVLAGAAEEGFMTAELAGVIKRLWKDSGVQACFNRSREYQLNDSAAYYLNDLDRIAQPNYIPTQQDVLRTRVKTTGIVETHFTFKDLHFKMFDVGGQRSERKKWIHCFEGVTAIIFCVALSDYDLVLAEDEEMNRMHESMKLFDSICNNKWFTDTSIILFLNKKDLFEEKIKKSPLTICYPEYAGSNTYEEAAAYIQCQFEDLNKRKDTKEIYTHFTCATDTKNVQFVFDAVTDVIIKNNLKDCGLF
Alpha-galactosidase (Coffea arabica), sequence (Q42656 whole entry, looked up): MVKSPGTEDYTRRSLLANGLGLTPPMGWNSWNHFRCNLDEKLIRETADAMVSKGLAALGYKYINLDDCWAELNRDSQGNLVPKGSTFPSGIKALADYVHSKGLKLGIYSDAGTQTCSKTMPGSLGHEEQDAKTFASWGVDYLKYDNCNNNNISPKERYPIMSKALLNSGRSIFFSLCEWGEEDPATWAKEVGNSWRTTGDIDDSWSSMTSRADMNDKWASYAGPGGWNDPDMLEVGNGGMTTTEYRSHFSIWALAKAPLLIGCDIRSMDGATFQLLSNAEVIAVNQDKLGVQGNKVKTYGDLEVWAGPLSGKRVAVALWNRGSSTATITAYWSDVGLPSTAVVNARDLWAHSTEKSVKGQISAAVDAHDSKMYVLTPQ

CCCN(CCC)C(=O)Cc1c(-c2ccc(Cl)cc2)nc2c(Cl)cc(Cl)cn12
inactive: outcome [1] | activity change, negative = inhibition [2] 7.25% | outcome [3] | Potency [4] > 46 µM | Potency [5] > 46 µM | outcome [7] | outcome [8] | outcome [9] | outcome [10] | outcome [11]
active: Potency [6] 2.51 µM

NCC#Cc1ccccc1
inactive: outcome [1] | activity change, negative = inhibition [2] 3.19% | outcome [3] | Potency [4] > 46 µM | Potency [5] > 46 µM | outcome [12] | Potency [6] | outcome [7] | outcome [8] | outcome [9] | outcome [10] | outcome [11]

C/C1=C/C[C@@H](/C(C)=C/c2csc(C)n2)OC(=O)C[C@H](O)C(C)(C)C(=O)[C@H](C)[C@@H](O)[C@@H](C)CCC1
active: Potency [13] 0.0607 µM

CC(C)(O)C1C2OC(=O)C1[C@]1(O)C[C@H]3O[C@]34C(=O)O[C@H]2[C@]14C (some centres undefined) (tested in a mixture with another compound)
inactive: Potency [14] | Potency [15] | activity, negative = inhibition ([16]; parasite line A) 14% | activity, negative = inhibition ([16]; parasite line B) -0.69%

CC12CCC3C(CCC4=C(O)C(=O)CCC43C)C1CCC2=O (centres undefined)
inactive: Potency [14] | Potency [15]

COCC(=O)Nc1cc(Sc2ccccc2)ccc1N=C(NC(=O)OC)NC(=O)OC
inactive: Potency [17] | Potency [18] | Potency [19] | Potency [20]

Oc1ccc2c3c1O[C@H]1[C@@H](O)CC[C@@]4(O)C(C2)N(CC2CCC2)CCC314 (some centres undefined)
inactive: Potency [14] | Potency [15] | activity, negative = inhibition ([16]; parasite line A) 12% | activity, negative = inhibition ([16]; parasite line B) 0.575%

COc1cc(C=C(C#N)C#N)cc(O)c1O
inactive: outcome [1] | activity change, negative = inhibition [2] -29.4% | outcome [3] | Potency [4] > 46 µM | Potency [5] > 46 µM | outcome [12] | Potency [6] | outcome [7] | outcome [8] | outcome [9] | outcome [10] | outcome [11]

CCC(C(=O)O)[C@H]1CC[C@H](C)[C@H]([C@@H](C)[C@H](O)[C@H](C)C(=O)[C@H](CC)[C@H]2OC3(C=C[C@@H](O)[C@]4(CC[C@@](C)([C@H]5CC[C@](O)(CC)[C@H](C)O5)O4)O3)[C@H](C)C[C@@H]2C)O1 (some centres undefined)
active: Potency [17] 3.98 µM | Potency [18] 7.94 µM | Potency [19] 0.891 µM

CC[C@@H](CO)NC(=O)[C@H]1C=C2c3cccc4c3c(cn4C)C[C@H]2N(C)C1
inactive: Potency [6]

CCCC[N+]1(C)C2CC(OC(=O)C(CO)c3ccccc3)CC1C1OC12 (centres undefined)
inactive: Potency [14] | Potency [15] | activity, negative = inhibition ([16]; parasite line A) -8.81% | activity, negative = inhibition ([16]; parasite line B) -5.62%

C[C@H]1C2Cc3ccc(O)cc3[C@]1(C)CCN2CC1CC1
inactive: Potency [14] | Potency [15]

CN(C)CC(c1ccc(O)cc1)C1(O)CCCCC1 (centres undefined)
inactive: Potency [17] | Potency [18] | Potency [19] | Potency [20]
